# Screens as filed in PubChem BioAssay.
# Shown are actives, neighbours in structure and some others; about 4.7% of the full set was active somewhere.
# HepG2 viability: HepG2 cytotoxicity, counter-screen for TGF-b inhibitors | Potency, µM (titrated, usually from 46.1 µM), inactives show at the highest dose activity change, negative = cytotoxicity, actives largely listed as cytotoxic | HepG2 CAGA-GFP viability, ATP luminescence, 18 h | actives 0.76% (n = 410,000); note: potency is the fitted concentration of half-maximal effect
#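 HepG2 CAGA-GFP cells (1000/well, DMEM with 1% FBS) received compound, then TGF-beta at 500 pg/mL final, and were incubated 18 hours at 37 degrees C. Viability was read by CellTiter-Glo luminescence. Media-only wells were set as complete cell-killing and DMSO as no toxicity.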
# DRD3 agonist: activates the human D3 dopamine receptor | P35462 | D3R DiscoveRx beta-arrestin cells, luminescence, 90 min | max activation, % | actives 0.58% (n = 410,000) | AID 652048; in the data active = max activation above about 30%; note: 0% is about no effect
# Target sequence (P35462 whole entry, looked up): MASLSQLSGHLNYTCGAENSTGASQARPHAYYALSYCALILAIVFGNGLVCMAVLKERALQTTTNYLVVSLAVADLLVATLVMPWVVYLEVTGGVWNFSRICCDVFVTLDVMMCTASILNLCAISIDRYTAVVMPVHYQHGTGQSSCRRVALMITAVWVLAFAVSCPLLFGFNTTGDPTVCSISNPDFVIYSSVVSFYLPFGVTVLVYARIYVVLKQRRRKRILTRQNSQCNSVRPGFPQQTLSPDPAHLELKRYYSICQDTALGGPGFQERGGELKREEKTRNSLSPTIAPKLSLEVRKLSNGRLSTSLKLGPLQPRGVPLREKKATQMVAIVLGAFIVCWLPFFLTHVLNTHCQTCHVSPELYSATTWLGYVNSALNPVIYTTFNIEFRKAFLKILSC
#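 Agonist-mode cell screen: cells plated at 1500/well and incubated overnight at 37 °C, then exposed to library compounds for 90 min at 37 °C. Detection reagent was added for 30–60 min at room temperature, and luminescence was read.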
# TGFb inhibitor: inhibitors of TGF-b signaling | HepG2 CAGA-GFP TGF-b/SMAD3 reporter, GFP fluorescence, 18 h; TGF-beta stimulated, 500 pg/mL final | Potency, µM (highest dose often 46.1 µM), for the others: at the highest dose activity, negative = inhibition, most hits filed as inhibitors | actives 1.2% (n = 410,000) | AID 588855; note: potency is the fitted concentration of half-maximal effect; % is set by controls: 0 for no effect and ±100 for the full control effect; nearly all actives have a fitted effect of over 65% in size
#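 First, reporter cells (HEPG2 CAGA-GFP) rested 2 h at 37 degrees C. Next, compounds were pinned in and TGF-beta added to 500 pg/mL final. After 18 h, GFP was imaged per cell and summed per well.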
# D3 antag: antagonists of human D3 dopamine receptor; max response, negative = inhibition, %; actives 2.5% (n = 360,000); AID 652054; D3R cells, DiscoveRx beta-arrestin luminescence, antagonist mode; hits give low values; P35462; in the data active = max response below about -50%; inconclusive = no clear call, values can overlap the other calls; note: % is set by controls: 0 for no effect and ±100 for the full control effect
#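 Cells plated overnight at 1500 cells/well, then exposed to library compounds with dopamine controls for 90 minutes at 37 degrees C. DiscoveRx reagent added for 30–60 minutes at room temperature; luminescence read, quantitative HTS format.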
# ATXN2 expr inh: inhibitors of ATXN2 expression; HEK-293 ATXN2-luciferase reporter, luminescence, 24 h; Potency, µM (series often up to 57 µM), for inactives: at the top dose activity change, negative = inhibition, usual class: inhibitors; actives 0.72% (n = 360,000); note: potency is the fitted concentration of half-maximal effect; % is set by controls: 0 for no effect and ±100 for the full control effect; nearly all actives have a fitted effect of over 55% in size
#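 qHTS (up to 57 uM final) was run with 24 h compound exposure of reporter cells at 37 °C. Each well was multiplexed: SteadyGlo luminescence measured ATXN2-luciferase expression after a fluorogenic Gly-Phe-AFC viability readout (25 uM final).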
# S2 tox: cell viability loss in ATXN counter-screen; S2 cells (HEK-293 line with an ATXN2-luciferase reporter) viability, CellTiter-Fluor protease fluorescence, 24 h; Potency, µM (series often up to 56.7 µM), hits mostly cytotoxic; actives 0.49% (n = 400,000); AID 651635; note: potency is the fitted concentration of half-maximal effect; nearly all actives have a fitted effect of over 40% in size
# An asterisk follows results filed as active; i = inactive; ? = inconclusive; . = no result shown; [ ] = remark or other dose. Unless noted, calls come from the whole dose curve; as a rule, active = well fitted curve in the direction sought with a large enough effect; inconclusive = small, poorly fitted or top-dose-only effect, or another doubt; inactive = no such curve, though single readings can be large; an effect the other way counts as inactive or inconclusive.
SMILES,HepG2 viability,DRD3 agonist,TGFb inhibitor,D3 antag,ATXN2 expr inh,S2 tox
Clc1cccc(OCCN2CCOCC2)c1,-19.7%,3.6,0.0%,-66.2*,8.4%,i
Nc1ccc(N2CCCCC2)cc1N1CCCCC1,-28.7%,-4.8,10µM*,-15.0,-4.1%,i
Cn1c(SCc2ccc(Cl)cc2)nnc1-c1ccc(NC(=O)CCc2ccccc2)cc1,8.1%,.,-2.1%,.,.,.
OC1(C#CCCN2CCCCC2)c2ccccc2-c2ccccc21,-15.8%,-6.9,-2.0%,-3.5,-15.2%,i
CCOc1ccc(NC(=O)NCCN2CCN(c3cccc(C)c3C)CC2)cc1,-34.5%,63.5*,-13.8%,-59.2*,-14.8%,i
O=C(CCn1c(=O)c2ccccc2n(Cc2cccnc2)c1=O)NCc1ccc2c(c1)OCO2,-9.6%,-3.4,23.8%,-59.4*,3.0%,i
CN=c1sc(C(=O)Nc2cccc(Cl)c2)cc(=O)n1C,3.4%,-8.2,-0.5%,-51.3*,?,?
COc1ccc(-c2oc3ncnc(NCCN4CCOCC4)c3c2-c2ccc(OC)cc2)cc1,-38.0%,-0.5,?,-13.2,-25.6%,?
Cc1onc(-c2ccccc2)c1C(=O)N/N=C/c1ccco1,-68.3%,5.8,-11.4%,7.6,0.6%,i
CCCCNC(=O)[C@@H]1CC=C[C@@H]2CCN(C3CCCCC3)C(=O)[C@@H]21,-35.7%,.,-28.0%,.,.,.
COc1ccc(CNC(=O)Cn2c(=O)nc(-c3ccccc3)c3cc(Cl)ccc32)cc1OC,-3.2%,7.8,-1.1%,.,.,.
CCOC(=O)[C@]12CCCC=C1N(CCc1ccc(OC)c(OC)c1)C(=O)[C@H](CC(=O)NCc1ccccc1)C2,.,4.2,.,8.6,.,.
CC12CCC(C(=O)N(CSC(=S)N/N=C\c3ccccc3)C1=O)C2(C)C (configuration not stated),-51.1%,4.8,0.0%,-69.1*,2.9%,i
CCN(Cc1ccccc1)C(=O)CCc1c(C)nc2c(c(C)nn2-c2ccc(C)c(C)c2)c1C,-0.8%,0.6,-29.0%,.,8.6%,i
Cc1cnc(Nc2nc3ccccc3o2)nc1C(=O)Nc1cccc(C(F)(F)F)c1,5.01µM*,-22.7,?,-14.8,-29.0%,i
CCOc1cc(/C=N/Nc2nnc(C)n2N)ccc1O,11.2µM*,-7.0,11.2µM*,-3.7,-33.0%,i
N[C@H](C(=O)O)c1ccc(O)cc1,.,-6.9,.,.,1.1%[25.6 µM],i
CN(Cc1nc(-c2ccccc2)no1)C(=O)c1ccc2c(c1)OCO2,-32.0%,-7.3,1.1%,-50.2*,1.5%,i
COc1ccc(C(=O)NCCSCc2ccccc2)cc1OC,12.3%,11.0,3.1%,-51.1*,2.7%,i
Cc1ccc(C(C)C)c(OCC(=O)Nc2ccc3c(c2)nc(CN2CCCC2)n3C)c1,-22.1%,-12.2,-4.3%,-67.0*,-5.2%,i
O=C(NCCCN1CCN(c2ccccc2)CC1)c1cc2c(s1)-c1ccccc1OC2,14.1µM*,6.7,?,.,0.0%,?
C=C1[C@@H](O)[C@H](Cc2ccccc2)N(Cc2ccccc2Br)S1(=O)=O,10µM*,-26.3,?,-13.2,20µM*,17.8µM*
Cc1ccc(C)c(S(=O)(=O)c2nnn3c2nc(NC2CCCCC2)c2sccc23)c1,-24.4%,17.1,?,.,.,.
COc1ccc(NC(=O)NCCCN2CCN(c3ccccc3F)CC2)cc1,-5.7%,33.9*,0.0%,?,-11.1%,i
CC1CCN(Cc2c(C(=O)N/N=C/c3ccccc3O)nnn2-c2nonc2N)CC1,-11.9%,4.7,-25.6%,11.4,3.16µM*,i
SMILES,HepG2 viability,DRD3 agonist,TGFb inhibitor,D3 antag,ATXN2 expr inh,S2 tox
CCn1cc(CN2Cc3ccccc3OC(c3ccccc3OC)C2)c(C)n1 (configuration not stated),.,.,.,.,.,i
Cc1ccc(C)n1-c1nnc(N2CCCC(C(=O)NCc3ccccc3)C2)s1 (configuration not stated),-16.6%,-16.5,.,.,.,.
c1ccc2c(c1)nc1n2CCN1CCNC1CCCCC1,-22.0%,-0.9,-25.3%,0.0,-2.4%,i
COc1ccc(C(=O)NC2CC3CCCC(C2)N3Cc2ccccc2)cc1OC (configuration not stated),-2.2%,-24.9,4.1%,-94.0*,-50.4%,i
CCCCCCCCCC[n+]1cccc2cc(Cl)ccc21,-84.5%,.,?,.,.,.
O=C(CCCCCCNC(=O)c1cnc(N(c2ccccc2)c2ccccc2)nc1)NO,.,.,.,.,137.8%,.
c1ccc(-c2noc(-c3ccno3)n2)nc1,7.9%,2.3,7.9%,13.7,.,i
CCNC(=S)N1CCN(c2nc(-c3ccc(F)cc3)cs2)CC1,-10.2%,3.3,-25.8%,-2.1,?,i
COc1cccc(Nc2nc(C(N)CO)cs2)n1 (configuration not stated),-9.5%,-8.3,13.0%,0.0,0.0%,i
Cc1cc(C)cc(NC(=O)CN(c2cc(C(F)(F)F)ccc2Cl)S(=O)(=O)c2ccccc2)c1,-35.2%,3.0,-8.4%,.,2.6%,i
COc1ccc(Cl)cc1NC(=O)CN1CCc2ccccc2C1,-6.5%,-13.7,-18.2%,-5.7,-25.4%,i
Cc1[nH]c2ccccc2c1C(=O)CSc1nc2ncc(Cl)cc2[nH]1,-42.5%,-8.9,?,-60.8*,?,i
Cc1nn(C(=O)c2ccccc2)c(C)c1S(=O)(=O)N1CCOCC1,-3.5%,-20.0,-0.4%,.,-1.8%,i
NCC12CC3CC(C1)CC(c1ccc(Br)cc1)(C3)C2,12.6µM*,1.8,?,14.8,.,.
CN(C)CCCn1c(NC(=O)C2CCCCC2)nc2ccccc21,-2.2%,-22.3,19.7%,-51.6*,6.2%,i
Cc1ccc(NCc2nnc(SCCN3CCCCC3)n2CC2CCCO2)cc1Cl (configuration not stated),-30.6%,-7.9,-8.3%,-51.3*,-6.7%,i
Cc1ccc(/C=C/C(=O)Nc2ccc3nc(N4CCC(C)CC4)cc(C)c3c2)cc1,-29.3%,-8.4,?,.,-7.6%,i
Cc1ccc[n+](CC(=O)Nc2cc(C(F)(F)F)ccc2Cl)c1,5.4%,-36.3,6.4%,-78.8*,-7.1%,i
